EPAC2 ag: qHTS for Agonist of cAMP-regulated guanine nucleotide exchange factor 4 (EPAC2): primary screen. Rap guanine nucleotide exchange factor 4 (Homo sapiens), Q8WZA2. EPAC2 activation, biochemical qHTS; response scale: 100% = 6.5 mM cAMP response. Potency, µM (top dose mostly 154 µM), for inactives: at the highest dose activation, most hits filed as activators. 360,000 tested, 0.079% active; also: nearly all actives have a fitted effect of over 50% in size
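EPAC2 (100 nM) mixed with Rap1B loaded with BODIPY-GDP (250 nM) plus 50 uM unlabeled GDP; compounds pinned in, 5 min RT, then read every 5 min for 30 min (ex 480, em 540 nm). Normalized to cAMP control.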
EPAC1 agonist: qHTS for Agonist of cAMP-regulated guanine nucleotide exchange factor 3 (EPAC1): primary screen; Potency, µM (highest dose often 154 µM), for the others: at the top dose activation, usual class: activators; EPAC1 agonist qHTS, biochemical assay; response scale: 100% = response to 6.5 mM cAMP; 360,000 tested, 0.073% active; AID 720707, 2013; also: nearly all actives have a fitted effect of over 60% in size
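Multi-concentration qHTS readout: loss of Rap1B-bound BODIPY-GDP fluorescence driven by 100 nM EPAC1 with excess GDP (50 uM), monitored kinetically at room temperature; agonist response expressed relative to 6.5 mM cAMP.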
EPAC1 antag: qHTS for Antagonist of cAMP-regulated guanine nucleotide exchange factor 3 (EPAC1): primary screen. EPAC1 GEF assay, Rap1b-BODIPY-GDP exchange fluorescence. Potency, µM (top dose mostly 115 µM), for inactives: at the highest dose activity change, negative = inhibition, actives largely listed as inhibitors. AID 720709, 2013. 360,000 tested, 0.14% active. Rap guanine nucleotide exchange factor 3 (Homo sapiens), O95398;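 also: plate controls were vehicle for no effect and positive control for full effect; nearly all actives have a fitted effect of over 50% in size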
USP1 inh: Inhibitors of USP1/UAF1: Primary Screen | Ubiquitin carboxyl-terminal hydrolase 1 (Homo sapiens), O94782 | recombinant USP1/UAF1, Ub-Rhodamine cleavage fluorescence | Potency, µM (series often up to 57.1 µM), for inactives: at the highest dose activity change, negative = inhibition, actives largely listed as inhibitors | 390,000 tested, 0.23% active | AID 743255, 2014; also: % is scaled to controls: 0 for no effect and ±100 for the full control effect; nearly all actives have a fitted effect of over 60% in size
Target sequence (O94782 whole entry, looked up): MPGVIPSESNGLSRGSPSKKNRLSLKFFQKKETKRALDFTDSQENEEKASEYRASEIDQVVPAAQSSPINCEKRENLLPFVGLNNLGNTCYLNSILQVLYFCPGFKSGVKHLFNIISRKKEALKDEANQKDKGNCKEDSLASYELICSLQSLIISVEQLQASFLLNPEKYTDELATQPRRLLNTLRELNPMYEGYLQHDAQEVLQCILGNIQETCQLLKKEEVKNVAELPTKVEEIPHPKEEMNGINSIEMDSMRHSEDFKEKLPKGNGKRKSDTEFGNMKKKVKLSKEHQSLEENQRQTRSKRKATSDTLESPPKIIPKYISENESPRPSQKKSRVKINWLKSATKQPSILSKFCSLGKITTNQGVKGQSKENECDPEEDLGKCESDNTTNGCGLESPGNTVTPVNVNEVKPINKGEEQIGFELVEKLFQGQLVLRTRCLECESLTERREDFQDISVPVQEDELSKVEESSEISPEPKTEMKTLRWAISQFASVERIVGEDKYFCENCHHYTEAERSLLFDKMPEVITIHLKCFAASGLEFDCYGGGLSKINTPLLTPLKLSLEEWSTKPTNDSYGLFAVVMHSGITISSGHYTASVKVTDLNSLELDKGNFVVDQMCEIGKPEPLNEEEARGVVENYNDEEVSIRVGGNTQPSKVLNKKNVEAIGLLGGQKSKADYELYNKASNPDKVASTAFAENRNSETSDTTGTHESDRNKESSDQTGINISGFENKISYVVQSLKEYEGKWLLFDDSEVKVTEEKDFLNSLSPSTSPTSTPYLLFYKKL
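High-throughput fluorogenic screen: 1nM USP1/UAF1 complex, Ub-Rho substrate 150nM final, 50mM HEPES pH 7.8 with 0.5mM EDTA, 0.1 mg/ml BSA, 1mM TCEP and 0.01% Tween-20.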
EPAC2 antag: qHTS for Antagonist of cAMP-regulated guanine nucleotide exchange factor 2 (EPAC2): primary screen; EPAC2 GEF exchange of Rap1B-BODIPY-GDP, fluorescence; Potency, µM (titrated, usually from 114 µM), inactives show at the top dose activity, negative = inhibition, actives largely listed as inhibitors; Rap guanine nucleotide exchange factor 4 (Homo sapiens), Q8WZA2; 360,000 tested, 0.18% active; also: % is scaled to controls: 0 for no effect and ±100 for the full control effect; nearly all actives have a fitted effect of over 45% in size
* hit, by the source's call; [ ] = remark or other dose. Sampled rows, rich in hits. Any-hit rate of the full collection: about 0.49%. Calls follow the shape of the dose curve; as a rule, active = well fitted curve in the direction sought with a large enough effect; inconclusive = small, poorly fitted or top-dose-only effect, or another doubt; inactive = no such curve, though single readings can be large; an effect the other way counts as inactive or inconclusive. Potency is read from the fitted curve at half-maximal effect.

COc1cc(NC(=O)c2cnc(N)s2)cc(C(=O)Nc2cccc(C(F)(F)F)c2)c1 was read as EPAC2 ag 9%, EPAC1 agonist 6%, EPAC1 antag 40µM*, USP1 inh -7% and EPAC2 antag -19%.
`CCN(CCn1cccn1)Cc1c(C(=O)N2CCCCCCC2)nc2ccc(Cl)cn12` gave EPAC2 ag 3%, EPAC1 agonist 12%, EPAC1 antag 22µM*, USP1 inh -7% and EPAC2 antag -7%.
Screening CCOC(=O)c1cnc2c(ccc3ccccc32)c1Nc1ccccc1O returned USP1 inh -29%.
For CCOC(=O)c1sc2nc3c(SCC(=O)O)cc(C(=O)c4cc(F)ccc4O)cn3c(=O)c2c1C the results were EPAC2 ag 13%, EPAC1 agonist 89µM*, EPAC1 antag 8.9µM*, USP1 inh 1% and EPAC2 antag inconclusive.
`CCCCN1C(=O)/C(=C/C=C2\SCCN2C)SC1=S` gave EPAC2 ag 10%, EPAC1 agonist 21%, EPAC1 antag -5%, USP1 inh -22% and EPAC2 antag -20%.
Cc1cccc(NC(=O)NCCn2c(=O)oc3ccc(C)cc32)c1 was read as USP1 inh -19%.
`Cc1cc2nc3c(=O)n(C4CCCCC4)c(=O)[nH]c3nc2cc1N` gave EPAC2 ag inconclusive, EPAC1 agonist 112µM*, EPAC1 antag 237%, USP1 inh inconclusive and EPAC2 antag 40%.
Screening O=c1cc(CN2CCN(S(=O)(=O)c3cccc(Cl)c3)CC2)c2ccc(O)cc2o1 returned EPAC2 ag -12%, EPAC1 agonist -7%, EPAC1 antag 79µM*, USP1 inh -18% and EPAC2 antag -9%.
CC(C)c1ccc(NC(=O)Cn2c(=O)n(CC3CCC(C(=O)NCCc4ccccc4)CC3)c(=O)c3ccccc32)cc1 (stereo not drawn) was read as USP1 inh -26%.
Screening CC(C)c1ccc[n+](-c2nc([O-])sc2C=O)c1 returned EPAC2 ag 5%, EPAC1 agonist 2%, EPAC1 antag -9%, USP1 inh -13% and EPAC2 antag 1%.
For CC(=O)N1CCc2nc3sc(C(=O)c4ccc(F)cc4)c(N)c3c(C(F)(F)F)c2C1 the results were USP1 inh -10%.
For Cc1ccc(NC(=O)c2cccc(NC(=O)/C=C/c3ccco3)c2)cc1C the results were EPAC2 ag -3%, EPAC1 agonist 1%, EPAC1 antag inconclusive, USP1 inh -26% and EPAC2 antag -2%.
For COc1ccc(C(C)=O)cc1COc1ccc(F)cc1 the results were EPAC2 ag 14%, EPAC1 agonist 15%, EPAC1 antag -30%, USP1 inh -10% and EPAC2 antag 56µM*.
`CCN(CC)c1ccc(/C=C/C(=O)C2C(=O)C=C(C)OC2=O)cc1` (stereo not drawn) gave EPAC2 ag -6%, EPAC1 agonist 20%, EPAC1 antag 23%, USP1 inh 4.5µM* and EPAC2 antag 104%.
N#CC(C(=O)NCc1ccccc1)c1nc2ccccc2nc1N1CCCC1 (stereo not drawn) was read as EPAC2 ag 89µM*, EPAC1 agonist 16%, EPAC1 antag 59%, USP1 inh inconclusive and EPAC2 antag 115%[57.1 µM].
For COc1cc(NC(=O)c2cc3ccccc3o2)c(OC)cc1Br the results were EPAC2 ag 10µM*, EPAC1 agonist 4%, EPAC1 antag -4%, USP1 inh -2% and EPAC2 antag 4%.
